Key:
[1] = molecular target: Tyrosine-protein kinase SYK (Homo sapiens) (UniProt P43405); conditions: at 10 µM
[2] = molecular target: T1, Mitogen-activated protein kinase kinase kinase 7 (Homo sapiens) (UniProt O43318); conditions: at 1 µM
T1 sequence (whole entry): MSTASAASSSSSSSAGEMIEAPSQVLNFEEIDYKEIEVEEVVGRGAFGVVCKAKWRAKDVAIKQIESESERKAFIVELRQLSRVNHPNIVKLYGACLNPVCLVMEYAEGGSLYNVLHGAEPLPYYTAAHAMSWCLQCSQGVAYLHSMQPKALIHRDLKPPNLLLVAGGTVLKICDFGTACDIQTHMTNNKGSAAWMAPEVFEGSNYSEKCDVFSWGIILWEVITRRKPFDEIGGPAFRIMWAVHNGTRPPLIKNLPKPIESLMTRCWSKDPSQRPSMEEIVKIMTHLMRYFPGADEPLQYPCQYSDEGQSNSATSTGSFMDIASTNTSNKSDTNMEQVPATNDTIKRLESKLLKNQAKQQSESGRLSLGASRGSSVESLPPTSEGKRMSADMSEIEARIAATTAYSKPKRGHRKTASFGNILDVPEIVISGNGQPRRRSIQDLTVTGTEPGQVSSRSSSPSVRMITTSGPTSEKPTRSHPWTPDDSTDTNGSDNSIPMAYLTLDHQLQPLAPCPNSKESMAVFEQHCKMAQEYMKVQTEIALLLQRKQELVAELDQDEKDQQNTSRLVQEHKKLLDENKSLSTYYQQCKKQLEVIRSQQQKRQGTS

[3] = molecular target: T1, Mitogen-activated protein kinase kinase kinase 7 (Homo sapiens); conditions: at 10 µM
[4] = molecular target: T2, Serine/threonine-protein kinase TAO1 (Homo sapiens) (UniProt Q7L7X3); conditions: at 1 µM
T2 sequence (whole entry): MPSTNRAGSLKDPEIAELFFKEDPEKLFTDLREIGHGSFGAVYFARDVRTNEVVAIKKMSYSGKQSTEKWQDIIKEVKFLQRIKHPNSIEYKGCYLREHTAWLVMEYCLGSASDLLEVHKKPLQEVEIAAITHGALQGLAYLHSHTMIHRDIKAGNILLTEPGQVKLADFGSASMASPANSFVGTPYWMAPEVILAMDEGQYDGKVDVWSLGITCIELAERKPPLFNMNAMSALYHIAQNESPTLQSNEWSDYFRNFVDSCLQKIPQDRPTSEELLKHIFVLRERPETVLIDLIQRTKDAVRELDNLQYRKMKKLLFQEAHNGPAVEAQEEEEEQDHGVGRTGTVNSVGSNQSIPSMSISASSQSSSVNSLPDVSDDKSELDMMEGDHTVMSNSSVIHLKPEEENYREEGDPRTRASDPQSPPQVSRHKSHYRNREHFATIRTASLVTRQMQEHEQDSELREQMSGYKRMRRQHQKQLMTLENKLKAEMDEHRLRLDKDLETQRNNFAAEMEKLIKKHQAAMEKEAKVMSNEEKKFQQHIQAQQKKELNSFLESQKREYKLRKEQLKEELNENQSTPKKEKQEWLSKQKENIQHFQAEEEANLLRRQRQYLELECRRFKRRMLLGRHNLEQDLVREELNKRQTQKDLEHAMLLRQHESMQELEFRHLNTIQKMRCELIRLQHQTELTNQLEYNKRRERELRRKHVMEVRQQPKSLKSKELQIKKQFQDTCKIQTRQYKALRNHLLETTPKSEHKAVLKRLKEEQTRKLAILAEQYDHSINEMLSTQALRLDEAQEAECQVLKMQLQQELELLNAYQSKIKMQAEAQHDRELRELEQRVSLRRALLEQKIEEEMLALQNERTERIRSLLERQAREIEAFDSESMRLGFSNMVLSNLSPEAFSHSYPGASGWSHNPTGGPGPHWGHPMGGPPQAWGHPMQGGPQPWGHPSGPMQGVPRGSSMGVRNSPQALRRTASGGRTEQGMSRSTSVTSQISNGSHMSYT

[5] = molecular target: T2, Serine/threonine-protein kinase TAO1 (Homo sapiens); conditions: at 10 µM
[6] = molecular target: T3, Serine/threonine-protein kinase TAO2 (Homo sapiens) (UniProt Q9UL54); conditions: at 1 µM
T3 sequence (whole entry): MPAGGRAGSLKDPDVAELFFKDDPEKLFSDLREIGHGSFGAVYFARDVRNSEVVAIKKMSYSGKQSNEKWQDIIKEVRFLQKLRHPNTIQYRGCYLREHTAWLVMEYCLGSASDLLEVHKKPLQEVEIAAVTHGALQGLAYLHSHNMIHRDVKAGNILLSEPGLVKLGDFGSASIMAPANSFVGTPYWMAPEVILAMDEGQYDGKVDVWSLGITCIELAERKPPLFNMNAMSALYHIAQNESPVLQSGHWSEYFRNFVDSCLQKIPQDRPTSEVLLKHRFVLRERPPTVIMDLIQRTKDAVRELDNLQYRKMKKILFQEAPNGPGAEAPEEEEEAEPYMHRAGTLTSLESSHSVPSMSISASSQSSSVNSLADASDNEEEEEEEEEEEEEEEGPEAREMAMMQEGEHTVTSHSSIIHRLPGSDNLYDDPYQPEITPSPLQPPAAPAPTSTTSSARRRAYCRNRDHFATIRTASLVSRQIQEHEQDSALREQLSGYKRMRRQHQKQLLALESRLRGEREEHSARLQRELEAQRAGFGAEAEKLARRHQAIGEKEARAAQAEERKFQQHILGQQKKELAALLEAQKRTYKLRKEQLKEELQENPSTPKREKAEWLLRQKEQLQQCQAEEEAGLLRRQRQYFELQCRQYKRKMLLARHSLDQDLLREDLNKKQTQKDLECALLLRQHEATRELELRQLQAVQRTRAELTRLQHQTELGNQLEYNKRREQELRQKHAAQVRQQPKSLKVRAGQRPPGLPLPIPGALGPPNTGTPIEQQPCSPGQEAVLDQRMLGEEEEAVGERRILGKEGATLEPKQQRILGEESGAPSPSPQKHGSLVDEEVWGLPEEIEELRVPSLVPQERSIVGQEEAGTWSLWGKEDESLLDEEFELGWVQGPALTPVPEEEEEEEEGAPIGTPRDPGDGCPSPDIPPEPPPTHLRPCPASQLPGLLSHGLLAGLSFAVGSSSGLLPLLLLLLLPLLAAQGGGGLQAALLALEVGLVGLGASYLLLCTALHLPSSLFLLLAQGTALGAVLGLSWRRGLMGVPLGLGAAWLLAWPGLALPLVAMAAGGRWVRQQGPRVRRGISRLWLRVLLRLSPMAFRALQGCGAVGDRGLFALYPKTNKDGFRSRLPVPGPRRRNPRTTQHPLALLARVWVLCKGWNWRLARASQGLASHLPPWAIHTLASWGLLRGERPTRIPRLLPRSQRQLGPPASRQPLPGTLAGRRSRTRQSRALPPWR

[7] = molecular target: T3, Serine/threonine-protein kinase TAO2 (Homo sapiens); conditions: at 10 µM
[8] = molecular target: T4, Serine/threonine-protein kinase TAO3 (Homo sapiens) (UniProt Q9H2K8); conditions: at 1 µM
T4 sequence (whole entry): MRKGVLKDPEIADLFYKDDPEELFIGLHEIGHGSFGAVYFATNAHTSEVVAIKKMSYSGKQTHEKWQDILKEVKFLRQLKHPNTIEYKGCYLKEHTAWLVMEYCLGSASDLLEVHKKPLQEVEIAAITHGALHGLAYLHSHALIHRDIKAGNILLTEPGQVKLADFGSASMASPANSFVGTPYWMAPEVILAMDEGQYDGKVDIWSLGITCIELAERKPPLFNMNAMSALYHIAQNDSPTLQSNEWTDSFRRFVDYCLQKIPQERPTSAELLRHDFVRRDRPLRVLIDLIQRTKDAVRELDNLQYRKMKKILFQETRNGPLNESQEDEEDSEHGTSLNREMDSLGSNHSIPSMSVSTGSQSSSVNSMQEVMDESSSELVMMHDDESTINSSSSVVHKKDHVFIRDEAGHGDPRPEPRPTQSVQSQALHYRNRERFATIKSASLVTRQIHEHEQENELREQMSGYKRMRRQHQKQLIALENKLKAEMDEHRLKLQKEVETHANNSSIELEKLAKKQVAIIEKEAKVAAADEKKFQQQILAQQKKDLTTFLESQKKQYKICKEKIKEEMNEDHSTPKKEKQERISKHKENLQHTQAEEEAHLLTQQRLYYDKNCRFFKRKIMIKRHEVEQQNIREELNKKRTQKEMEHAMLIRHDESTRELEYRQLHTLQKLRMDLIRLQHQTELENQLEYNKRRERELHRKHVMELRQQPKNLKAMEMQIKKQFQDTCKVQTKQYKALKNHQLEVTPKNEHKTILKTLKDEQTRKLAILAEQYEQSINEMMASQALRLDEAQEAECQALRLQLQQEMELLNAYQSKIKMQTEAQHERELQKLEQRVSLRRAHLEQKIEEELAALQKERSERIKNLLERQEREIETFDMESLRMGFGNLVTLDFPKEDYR

[9] = molecular target: T4, Serine/threonine-protein kinase TAO3 (Homo sapiens); conditions: at 10 µM

With `O=C(CCCc1ccc(-c2ccccc2F)cc1)Nc1ccc(O)cc1` the residual activity [1] was 79%, the residual activity [2] was 93% and the residual activity [3] was 92%. It also gave a residual activity [4] of 103%, a residual activity [5] of 95% and a residual activity [6] of 105%. It also gave a residual activity [7] of 102%, a residual activity [8] of 100% and a residual activity [9] of 94%.

— ChEMBL document CHEMBL2218924, “A broad activity screen in support of a chemogenomic map for kinase signalling research and drug discovery” (Biochem J, 2013)
